The source of these data is the supplement of paper PMC6897291.

The test system of the test is U-2932. Put plainly: growth inhibition by drug alone (1 - RLU/untreated control) (fraction); higher = stronger inhibition. Conditions: 177Lu-lilotomab satetraxetan 0 ug/ml. On the procedure: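 U-2932 ABC-DLBCL cells were pretreated or not for 18 h with 1 ug/ml 177Lu-lilotomab satetraxetan (600 MBq/mg), washed and seeded (3000 cells/well) on 384-well plates pre-printed with the Selleck Cambridge Cancer Compound library. Viability was read by RealTime-Glo luminescence on days 3-6 after seeding. Effect = 1 - RLU/mean RLU of the 48 untreated no-drug control wells per plate; Bliss score = (M-E)/(1-Fa), with E the expected Bliss-additive effect.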

On to `CC(O)(CS(=O)(=O)c1ccc(F)cc1)C(=O)Nc1ccc(C#N)c(C(F)(F)F)c1` (stereo not given) [Bicalutamide (Casodex)], for which the “growth inhibition by drug alone” value was 0.0907 (10 nM, time (day): 3); 0.0654 (10 nM, time (day): 4); -0.0744 (10 nM, time (day): 5); -0.0699 (10 nM, time (day): 6); -0.0505 (1000 nM, time (day): 3); -0.00664 (1000 nM, time (day): 4). For the same compound, the “growth inhibition by drug alone” value by setting is: (1000 nM, time (day): 5) -0.0598; (1000 nM, time (day): 6) -0.262.

Take `CCC1(c2ccc(N)cc2)CCC(=O)NC1=O` (stereo not given) [Aminoglutethimide (Cytadren)]: the “growth inhibition by drug alone” value (10 nM, time (day): 3) was found to be 0.0306; the “growth inhibition by drug alone” value (10 nM, time (day): 4) was -0.0299; the “growth inhibition by drug alone” value (10 nM, time (day): 5) is -0.152; the “growth inhibition by drug alone” value (10 nM, time (day): 6) is -0.107; the “growth inhibition by drug alone” value (1000 nM, time (day): 3) was -0.0187; the “growth inhibition by drug alone” value (1000 nM, time (day): 4) was -0.0577. The “growth inhibition by drug alone” value reads like this: (1000 nM, time (day): 5) -0.161; (1000 nM, time (day): 6) -0.122.

In the case of `Cc1ccccc1-n1c(Cn2cnc3c(N)ncnc32)nc2cccc(C)c2c1=O`, the “growth inhibition by drug alone” value came out at 0.0494 (10 nM, time (day): 3); 0.000763 (10 nM, time (day): 4); 0.0122 (10 nM, time (day): 5); 0.0686 (10 nM, time (day): 6); 0.047 (1000 nM, time (day): 3); 0.0488 (1000 nM, time (day): 4). Besides, the “growth inhibition by drug alone” value (1000 nM, time (day): 5) came out at 0.0186 and the “growth inhibition by drug alone” value (1000 nM, time (day): 6) amounted to 0.102.

In the case of `Cn1cc(C2=C(c3cn(C4CCN(Cc5ccccn5)CC4)c4ccccc34)C(=O)NC2=O)c2ccccc21`, the “growth inhibition by drug alone” value by setting is: (10 nM, time (day): 3) -0.0338; (10 nM, time (day): 4) -0.0583; (10 nM, time (day): 5) -0.0539; (10 nM, time (day): 6) 0.0229; (1000 nM, time (day): 3) -0.144; (1000 nM, time (day): 4) -0.131. For the same compound, the “growth inhibition by drug alone” value is -0.13 (1000 nM, time (day): 5) and -0.0775 (1000 nM, time (day): 6).

Consider `C=C1C[C@@H]2[C@H](CC[C@]3(C)C(=O)CC[C@@H]23)[C@@]2(C)C=CC(=O)C=C12` [Exemestane], for which the “growth inhibition by drug alone” value was 0.0753 (10 nM, time (day): 3); 0.00319 (10 nM, time (day): 4); -0.0809 (10 nM, time (day): 5); -0.0708 (10 nM, time (day): 6); -0.0344 (1000 nM, time (day): 3); -0.0359 (1000 nM, time (day): 4). For the same compound, the “growth inhibition by drug alone” value by setting is: (1000 nM, time (day): 5) -0.1; (1000 nM, time (day): 6) 0.0186.
